Data from PubChem BioAssay (Tox21).
Results filed as inconclusive are left out. Entries that show only a call come without a potency. Calls of active or inactive are those of the source. Unless noted, the call rests on the fitted dose curve; in most records, active means well fitted curve in the direction sought with a large enough effect in the repeat runs; inconclusive means weak or mixed curves; inactive means no such curve, though single readings can be large; an effect the other way counts as inactive or inconclusive.

How the values were obtained:
[1] = A CellTox Green Cytotoxicity Assay to monitor cytotoxicity in HepG2 cells - 8 hour (AID 1224890); further: nearly all actives have a fitted effect of over 45% in size
How it was run: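 HepG2, 600 cells/well premixed w/ CellTox Green; 5 h settle, 37 C/5% CO2; pintool cpd add (DMSO); 37 C, 40 h; fluorescence read at 0, 8, 16, 24, 32, 40 h.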

[2] = qHTS assay to identify small molecule antagonists of the estrogen receptor alpha (ER-alpha) signaling pathway using the BG1 cell line in the presence of 0.1 nM 17-beta-estradiol - cell viability counter screen (AID 1259241); further: nearly all actives have a fitted effect of over 40% in size
How it was run: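 Following 5 days in phenol red-free medium with charcoal-stripped serum, VM7Luc4E2 cells received test compounds alongside 0.1 nM 17beta-estradiol (final) at 37C for 22 hr. Live cells were then quantified via protease-substrate fluorescence.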

[3] = qHTS assay to identify small molecule antagonists of the androgen receptor (AR) signaling pathway using the MDA cell line in the presence of 0.5 nM R1881 - cell viability counter screen (AID 1259242); further: nearly all actives have a fitted effect of over 45% in size
How it was run: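 Live-cell protease fluorescence, CellTiter-Fluor, 30 min at 37C. Cells: MDA-kb2, 3,000/well, preincubated 5 hr. Compounds plus 0.5 nM R1881 final, 16 hr, 37C, 0% CO2.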

[4] = qHTS assay to identify small molecule HDAC inhibitors (AID 1259364); further: potency means the concentration at half of the fitted maximal effect;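 further: wild-type HCT-116 cells with endogenous class I/II HDAC activity; nearly all actives have a fitted effect of over 45% in size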
How it was run: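 HCT-116 (wild type), 1,500 cells/well, overnight; compound 2 hr 37C 5% CO2; HDAC-Glo I/II reagent 30 min RT; luminescence readout.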

[5] = qHTS assay to identify small molecule HDAC inhibitors - cell viability counter screen (AID 1259365); further: series mostly up to about 92 µM; nearly all actives have a fitted effect of over 50% in size
How it was run: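 HCT-116 wild-type, overnight attachment; 2hr drug exposure, 37C; CellTiter-Glo luminescent ATP readout after 30min RT.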

[6] = qHTS assay to identify small molecule agonists of the sonic hedgehog signaling (Shh) pathway (AID 1259368; calls by dose curve;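 further: NIH/3T3-derived 3T3Gli1-Luc cells carrying a stable Gli1-driven firefly luciferase reporter; series mostly up to about 92 µM; nearly all actives have a fitted effect of over 15% in size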)
How it was run: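 Read-out: firefly luciferase luminescence from a Gli1 response element reporter stably integrated in NIH/3T3-derived 3T3Gli1-Luc cells, measured 30 min at room temperature after reagent addition. Compound exposure lasted 24 hr at 37 C, 5% CO2.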

[7] = target: Estrogen receptor beta (Homo sapiens) (UniProt Q92731); assay: qHTS assay to identify small molecule agonists of the estrogen receptor beta (ER-beta) signaling pathway (AID 1259377; active means well fitted activation curve with a large enough effect in the signal ratio in the repeat runs, not every such curve was filed as active; the % refers to the signal ratio)
How it was run: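 qHTS in ER-beta-UAS-bla HEK293T cells: 6 hr settling, then 16 hr compound at 37C, then LiveBLAzer substrate 2 h at RT before fluorescence reading.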

[8] = target: Estrogen receptor beta (Homo sapiens) (UniProt Q92731); assay: qHTS assay to identify small molecule antagonists of the estrogen receptor beta (ER-beta) signaling pathway (AID 1259378; active means well fitted inhibition curve with a large enough effect in the signal ratio in the repeat runs, not every such curve was filed as active; the % refers to the signal ratio)
How it was run: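 ER-beta-UAS-bla HEK293T cells in 2% charcoal-stripped FBS medium treated with compound plus 1nM final 17-beta-estradiol for 16 hr at 37C. Beta-lactamase reporter read by FRET substrate fluorescence after 2 hours at room temperature.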

[9] = qHTS assay to identify small molecule agonists of the androgen receptor (AR) signaling pathway in the presence of an antagonist - cell viability counter screen (AID 1259379);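 further: MDA-kb2 human breast cancer cells carrying an MMTV luciferase reporter; series mostly up to about 92 µM; nearly all actives have a fitted effect of over 25% in size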
How it was run: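 Viability counter screen: CellTiter-Fluor fluorescence, measured in the same wells as the luciferase read-out. MDA-kb2 cells, 3,000/well, with nilutamide at 3.0uM final and compounds at 15 concentrations, 16 hr at 37C, 0% CO2.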

[10] = qHTS assay to identify small molecule agonists of the estrogen receptor beta (ER-beta) signaling pathway - cell viability counter screen (AID 1259380); further: nearly all actives have a fitted effect of over 30% in size; further: potency means the concentration at half of the fitted maximal effect
How it was run: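 Luminescence read-out (CellTiter-Glo, 30 min, room temp) taken in the same wells as the beta-lactamase reporter assay; ER-beta-UAS-bla HEK293T cells exposed to DMSO-dissolved compounds for 16 hr at 37C in 2% charcoal-stripped FBS medium.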

[11] = qHTS assay to identify small molecule antagonists of the estrogen receptor beta (ER-beta) signaling pathway - cell viability counter screen (AID 1259382); further: nearly all actives have a fitted effect of over 55% in size; further: potency means the concentration at half of the fitted maximal effect
How it was run: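 Luminescent ATP read-out (CellTiter-Glo, 30 min, RT) taken in the same wells as the bla reporter assay. HEK293T ER-beta-UAS-bla cells in 2% charcoal-stripped FBS were exposed to compounds with 1nM E2 for 16 hr at 37C.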

[12] = target: Estrogen receptor (Homo sapiens) (UniProt P03372); assay: qHTS assay to identify small molecule agonists of the estrogen receptor alpha (ER-alpha) signaling pathway in the presence of an antagonist (AID 1259383; calls by dose curve; further: top concentration of the series differs between compounds; nearly all actives have a fitted effect of over 15% in size)
How it was run: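 Luciferase luminescence (ONE-Glo, 30min at room temperature) measured in VM7Luc4E2 cells after 22hr compound exposure at 15 concentrations, with 10.0nM ICI-182,780 final present; cells express endogenous ER-alpha and carry four EREs upstream of luciferase.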

[13] = qHTS assay to identify small molecule agonists or antagonists of the thyroid stimulating hormone receptor (TSHR) signaling pathway - wild type cell line counter screen (AID 1259384; calls by dose curve)
How it was run: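 Wild-type Hek293 cells, 800/well, 18 h at 37C, then compound with Ro20-1724 for 30 min RT. cAMP by HTRF (cAMP-d2/anti-cAMP cryptate), 1 h RT, fluorescence read. 15 concentrations, triplicates.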

[14] = qHTS assay to identify small molecule agonists of the sonic hedgehog signaling (Shh) pathway - cell viability counter screen (AID 1259366); further: nearly all actives have a fitted effect of over 50% in size
How it was run: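 Compounds in DMSO were pin-transferred onto 3T3 Gli1-Luc cells that had settled 4hr; plates then stood 24hr at 37C and 5% CO2. One hour before the end, CellTiter-Fluor was added and fluorescence recorded.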

[15] = qHTS assay to identify small molecule antagonists of the sonic hedgehog signaling (Shh) pathway - cell viability counter screen (AID 1259367); further: nearly all actives have a fitted effect of over 55% in size
How it was run: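 Tox21 library chemicals were tested on a Gli1-Luc NIH/3T3 clone (2,000 cells/well) stimulated by conditioned medium; viability was quantified as fluorescence from CellTiter-Fluor reagent added at 23 hr.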

[16] = qHTS assay to identify small molecule phospholipidosis (PLD) inducers (AID 1259344; active means well fitted curve in the direction sought with a large enough effect; an effect the other way counts as inactive or inconclusive)
How it was run: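 Image-based: LipidTOX Red pit count/intensity per well and per cell; HepG2, 24 h compound at 37 C, PFA fixation, Hoechst counterstain.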

[17] = qHTS assay to identify small molecule antagonists of the sonic hedgehog signaling (Shh) pathway (AID 1259369; calls by dose curve; further: nearly all actives have a fitted effect of over 45% in size)
How it was run: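 Luminescence readout: firefly Luc under Gli1 response element in 3T3Gli1-Luc cells (NIH/3T3 clone). Antagonist mode, stimulation by conditioned medium; compound exposure 24hr at 37 C, 5% CO2.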

Estrogen receptor beta (Homo sapiens), sequence (Q92731 whole entry, looked up): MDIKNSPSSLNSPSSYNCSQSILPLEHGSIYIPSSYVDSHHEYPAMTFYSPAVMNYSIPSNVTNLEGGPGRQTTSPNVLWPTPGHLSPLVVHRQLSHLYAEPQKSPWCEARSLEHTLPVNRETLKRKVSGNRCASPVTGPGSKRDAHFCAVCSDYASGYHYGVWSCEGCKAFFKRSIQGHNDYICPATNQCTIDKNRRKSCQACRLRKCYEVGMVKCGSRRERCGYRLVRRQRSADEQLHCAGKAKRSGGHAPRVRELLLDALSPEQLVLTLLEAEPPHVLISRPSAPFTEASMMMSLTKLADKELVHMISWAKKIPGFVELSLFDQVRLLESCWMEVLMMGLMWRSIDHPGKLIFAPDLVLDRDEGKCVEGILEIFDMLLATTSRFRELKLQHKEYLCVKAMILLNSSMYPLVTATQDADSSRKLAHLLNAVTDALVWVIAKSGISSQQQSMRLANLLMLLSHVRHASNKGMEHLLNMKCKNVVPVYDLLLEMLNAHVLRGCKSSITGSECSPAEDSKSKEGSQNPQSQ
Estrogen receptor (Homo sapiens), sequence (P03372 whole entry, looked up): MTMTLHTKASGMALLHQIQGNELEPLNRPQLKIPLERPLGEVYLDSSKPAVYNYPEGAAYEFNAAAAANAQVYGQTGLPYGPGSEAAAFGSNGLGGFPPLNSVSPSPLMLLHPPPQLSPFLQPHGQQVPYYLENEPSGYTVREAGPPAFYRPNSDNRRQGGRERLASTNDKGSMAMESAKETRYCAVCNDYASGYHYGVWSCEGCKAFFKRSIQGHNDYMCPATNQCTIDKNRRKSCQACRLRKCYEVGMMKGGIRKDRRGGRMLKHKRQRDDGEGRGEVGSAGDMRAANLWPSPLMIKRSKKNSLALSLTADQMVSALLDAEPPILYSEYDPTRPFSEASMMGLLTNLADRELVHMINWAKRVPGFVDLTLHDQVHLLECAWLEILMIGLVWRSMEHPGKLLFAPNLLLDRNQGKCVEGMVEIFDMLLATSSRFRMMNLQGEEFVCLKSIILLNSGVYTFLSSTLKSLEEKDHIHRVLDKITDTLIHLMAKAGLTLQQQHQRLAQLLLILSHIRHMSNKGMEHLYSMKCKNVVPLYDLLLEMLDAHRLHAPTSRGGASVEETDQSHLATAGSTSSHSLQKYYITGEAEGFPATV

Compound | Potency [1] | Potency [2] | Potency [3] | Potency [4] | Potency [5] | Potency [6] | Potency [7] | Potency [8] | Potency [9] | Potency [10] | Potency [11] | Potency [12] | outcome [13] | Potency [14] | Potency [15] | Potency [16] | Potency [17]
C=CC(=O)[O-].C=CC(=O)[O-].[Zn+2] | inactive | inactive | inactive | inactive | inactive | inactive | inactive | inactive | inactive | inactive | inactive | inactive | inactive |  |  |  | 
CC(C)(c1ccccc1)c1ccccc1 | inactive | inactive | inactive | inactive | inactive |  |  |  | inactive | inactive | inactive |  | inactive | inactive | inactive |  | 
CCOC(=O)[C@H](CCc1ccccc1)N[C@@H](C)C(=O)N(CC(=O)O)C1Cc2ccccc2C1 | inactive | inactive | inactive | inactive |  | inactive |  |  | inactive | 6.68 µM (active) | 11.9 µM (active) | inactive |  | inactive | inactive | inactive | inactive
Cc1ccc2c(Br)cc(Br)c(O)c2n1 | inactive | inactive | inactive | inactive |  |  | inactive |  | inactive | 11.9 µM (active) | inactive |  | inactive |  | inactive | inactive | 
CC(=O)c1ccc([N+](=O)[O-])cc1 | inactive | inactive | inactive | inactive | inactive | inactive | inactive | inactive | inactive | inactive | inactive |  | inactive | inactive | inactive |  | inactive
O=C1CCCCCCCCCCOCCCCO1 | inactive | inactive | inactive | inactive | inactive |  | inactive |  | inactive | inactive | inactive |  | inactive | inactive | inactive |  | inactive
Cc1ccccc1S | inactive | inactive | inactive | inactive | inactive | inactive | inactive | inactive | inactive | inactive | inactive | inactive | inactive | inactive | inactive |  | inactive
CC(=O)Nc1ccc(C)cc1C | inactive | inactive | inactive | inactive | inactive | inactive |  |  | inactive |  | inactive |  | inactive | inactive | inactive |  | inactive
C(=C\c1ccccc1)/c1ccccc1 | inactive | inactive | inactive | 19.2 µM (active) | inactive | inactive |  |  | inactive | inactive | inactive | inactive | inactive | inactive | inactive |  | inactive
